From PubChem BioAssay
BoNT F protease: blocks Botulinum neurotoxin F light chain protease; Multiplex microsphere protease cleavage assay, flow cytometry; inhibition, % at 10 µM; 0.22% of 360,000 active; in the data active means inhibition above about 35%, passing the limit was not always enough; inconclusive means no clear call, values can overlap the other calls
BH1578 lux ind: quorum light induction in luxS cqsA deficient V. cholerae; V. cholerae BH1578 lux reporter, luminescence, 6 h; activation, % at 18.7 µM; 0.16% of 350,000 active; in the data active means activation mostly above about 9.7%, no sharp cut-off; inconclusive means no clear call, values can overlap the other calls; inactive means mostly below about 3.7%
Anthrax LF inh2: inhibitors of Bacillus anthracis lethal factor protease; multiplex microsphere protease cleavage assay, LF; inhibition, % at 10 µM; 0.12% of 360,000 active
MazF activator: increases E. coli MazEF RNase cleavage of RNA; P0AE70; FAM/BHQ RNA-DNA oligo cleavage fluorescence, 5 h; activation, % at 20 µM; 0.32% of 350,000 active; AID 504720; in the data active means activation above about 50%
Target sequence (P0AE70 whole entry, looked up): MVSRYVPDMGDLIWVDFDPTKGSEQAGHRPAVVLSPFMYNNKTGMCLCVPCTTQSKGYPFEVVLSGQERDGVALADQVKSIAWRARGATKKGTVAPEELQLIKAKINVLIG
BoNT-A LC inh2: BoNT A light chain protease inhibition; multiplex microsphere protease substrate cleavage, flow cytometry; inhibition, % at 10 µM; 0.17% of 360,000 active
Bead autofluor: flagged as autofluorescent in microsphere protease counterscreen | compound autofluorescence counterscreen, microsphere flow cytometry; hits give high values | fluorescence intensity (concentration not given with the values) | 3.1% of 360,000 active | AID 624483; in the data active means fluorescence intensity above about 16000; inconclusive means no clear call, values can overlap the other calls
A number is an active result; i = inactive; ? = inconclusive; nt = not tested or not shown; + = active, no number. Most compounds without a hit are left out; they make up all but 3.9% or so of the library. Unless noted, no stated cut-off is given here; in the data, active means inhibition above about 30%; inconclusive means no clear call, values can overlap the other calls; inactive means below that.

SMILES	BoNT F protease	BH1578 lux ind	Anthrax LF inh2	MazF activator	BoNT-A LC inh2	Bead autofluor
CC(=O)NC(Cc1ccccc1)C(=O)Oc1ccc2ccccc2c1 (centres undefined)	i	i	i	i	i	i
Cc1ccsc1/C=C1\SC(=S)N(CC2CCCO2)C1=O (centres undefined)	i	i	31.8	i	35.0	i
CC(=NCCN1CCCCC1)c1c(O)n(-c2ccccc2)c(=O)[nH]c1=O	?	i	i	i	i	i
COc1cc(CNC(=O)Nc2nnc([C@H]3C[C@H](O)[C@@H](CO)O3)s2)cc(OC)c1OC	i	i	i	nt	i	i
CC(NC(=O)CN1C(=O)NC2(CCc3ccccc32)C1=O)c1ccc2c(c1)OCCO2 (centres undefined)	i	i	i	i	i	i
C(=Cc1c[nH]c2ccccc12)c1ccc2ccccc2n1	i	i	i	i	i	i
COC1C(CO)OC(n2c3c(Cl)cccc3c3c4c(c5c6cccc(Cl)c6[nH]c5c32)C(=O)NC4=O)C(O)C1O (centres undefined)	i	i	i	i	i	i
CC(=O)Nc1ccc(NC(=O)c2ccco2)cc1	i	i	i	i	i	22348
Cc1cc(/C=C2\NC(=S)N(C)C2=O)ccc1N1CCCC1	i	i	i	213.9	i	i
O=C1NC(Cc2c[nH]c3ccccc23)C(=O)N1Cc1ccc(CN2C(=O)NC(Cc3c[nH]c4ccccc34)C2=O)cc1 (centres undefined)	i	i	i	i	i	i
CC(=O)Nc1ccc(NC(=O)COc2ccc(S(=O)(=O)N3CCCC3)cc2)cc1	i	i	i	i	i	i
Cc1ccc(C(=O)/C=C/c2cn(CN3CCN(C)CC3)c3ccccc23)cc1	i	i	i	i	i	22519
Cc1ccc2[nH]c(=O)c(CN(Cc3ccco3)C(=O)N3CCOCC3)cc2c1	i	i	i	i	i	i
COc1cc(NC(=O)Cn2c(-c3cncs3)nc3ccccc32)cc(OC)c1OC	i	i	i	i	?	21248
CC(=O)Oc1cc2cccc(OC(C)=O)c(=O)c2c(OC(C)=O)c1OC(C)=O	i	i	i	214.3	i	i
CCCS(=O)(=O)N1CCCC(C(=O)NCCCN(CC)c2cccc(C)c2)C1 (centres undefined)	i	+	i	i	i	i
N#Cc1cc(Oc2ccc3ccccc3c2)c(-n2nnc3ccccc32)cc1C#N	i	i	i	i	i	20725
O=C(CCl)Nc1cc(SCC(O)CO)cc([N+](=O)[O-])c1 (centres undefined)	i	i	i	i	i	i
CCC(CC)C(=O)Nc1ccc(Sc2ccc([N+](=O)[O-])cc2)cc1	i	i	i	i	i	19877
Cc1cc(C)c2nc(SCCc3ccccc3)nc(C)c2c1	i	i	i	i	i	i
CCc1sc(C(=O)NCc2cc(C)n(C)n2)cc1Br	i	i	i	i	i	i
Cc1ccc(S(=O)(=O)NNc2ccccc2)cc1	i	i	i	i	?	16260
Cc1ccc(C(=O)NNC(=O)CSc2nnc(-c3ccncc3)n2-c2ccc(C)cc2)cc1	i	i	i	nt	i	20719
Cc1cc(NC(=O)c2noc3c2CCCC3)no1	i	i	i	i	i	21619
CCOc1ccc(CCNC(=O)CS(=O)Cc2nc(-c3ccc(C)cc3)oc2C)cc1OCC (centres undefined)	nt	i	nt	i	nt	nt
SMILES	BoNT F protease	BH1578 lux ind	Anthrax LF inh2	MazF activator	BoNT-A LC inh2	Bead autofluor
Cc1ccc(-n2nnnc2-c2ccco2)cc1	i	i	i	i	i	i
CCC(=NCc1cccnc1)c1c(O)n(Cc2ccccc2)c(=O)[nH]c1=O	i	i	i	i	i	19069
O=C(CNCC1CCCO1)Nc1ccccc1N1CCOCC1 (centres undefined)	i	i	i	i	i	22897
O=C(CN(C(=O)c1csnn1)c1ccc(F)cc1)NCc1ccc2c(c1)OCO2	i	i	i	i	i	i
Cc1cc(C)nc(/N=C(\N)C2=C(O)CC(C)(C)CC2=O)n1	i	i	i	i	i	21038
COc1cccc(OC)c1C(=O)N1CCOCC1	i	i	i	i	?	22982
O=C(/C=C/c1ccc(Br)cc1)NC1CCCCCC1	i	i	i	i	i	21525
Cc1cccc(NC(=S)N/N=C/c2ccc([N+](=O)[O-])s2)c1	i	i	52	i	88	i
O=C(NCc1cccnc1)c1cc(C2CCCCN2S(=O)(=O)Cc2ccccc2)on1 (centres undefined)	i	i	i	nt	i	i
CCOc1ccc(C(=O)N/N=C/c2ccc(-c3ccc(S(=O)(=O)Nc4ncccn4)cc3)o2)cc1	i	i	i	i	i	22776
CCOc1ccc(NC(=O)/C(C#N)=C\c2ccc(N3CCCC3)c(C)c2)cc1	i	nt	i	i	i	i
COCCNC(=O)C1CCCN(C(=O)c2ccc3sccc3c2)CC1 (centres undefined)	i	i	i	nt	i	i
COc1ccc(Cn2cc(CN3CC(N4CCCC4)CS3(=O)=O)nn2)cc1 (centres undefined)	i	nt	i	nt	i	i
FC(F)(F)c1cnc(N2CCSCC2)c(Cl)c1	i	i	i	i	i	i
CC(c1cccs1)N(Cc1ccco1)C(=O)Nc1ccc(Cl)c(Cl)c1 (centres undefined)	i	i	i	i	i	17014
CCOC(=O)N1CCN(S(=O)(=O)c2ccc(OCC(=O)OC)c(C)c2)CC1	i	i	i	i	i	25177
Nc1nonc1-c1noc(-c2ccccc2)n1	i	i	i	i	i	20869
Cc1cc(C)c2c(n1)sc1c(N3CCN(CCO)CC3)ncnc12	i	i	i	i	i	17147
COc1ccc(-n2c(O)c(C(C)=NCCCn3ccnc3)c(=O)[nH]c2=O)cc1	i	i	i	i	i	17270
Cc1nc(N)sc1-c1csc(Nc2ccc(Cl)cn2)n1	i	i	i	i	i	16519
Cc1cc(C)cc(-c2nnc(SCC(=O)c3c(N)n(C4CC4)c(=O)[nH]c3=O)o2)c1	nt	i	nt	i	nt	nt
O=C(Cn1cc([N+](=O)[O-])cn1)N1N=C(C(F)F)CC1(O)C(F)F (centres undefined)	i	i	i	i	i	22225
CC(C)C12CN3CCN(CC(C3)C1O)C2 (centres undefined)	i	i	i	i	i	16737
COCCCN1C(=O)C(=O)/C(=C(/O)c2ccc(S(=O)(=O)N3CCOCC3)cc2)C1c1ccc(C(C)C)cc1 (centres undefined)	i	i	i	i	i	i
CC(C)C[C@H]1CNC(=O)C(=O)N1C[C@H]1CCCN1C[C@H](CC(C)C)N1C[C@H](CC(C)C)N(CCc2ccccc2)C(=O)C1=O	i	nt	i	nt	i	i
SMILES	BoNT F protease	BH1578 lux ind	Anthrax LF inh2	MazF activator	BoNT-A LC inh2	Bead autofluor
CN1C[C@@H]2[C@@H]3C(=O)N(C)C(=O)[C@@H]3[C@](C)(C1=O)N2C(=O)c1ccc(F)cc1	i	i	i	i	i	i
O=C1OCC(Cn2c3ccccc3c3ccccc32)O1 (centres undefined)	i	i	i	i	i	23400
Cc1ccccc1OCc1nc2ccc(S(=O)(=O)N3CCOCC3)cc2[nH]1	i	i	i	i	i	22238
COC(=O)c1cc(NC(=O)CCc2c(C)nc3ncnn3c2C)cc(C(=O)OC)c1	i	i	i	i	i	17830
O=C(O)c1ccc(N/N=C2/CCCc3ccccc32)cc1	i	i	i	i	i	i
Cc1ccc(NS(=O)(=O)c2cccc(C(=O)O)c2)c(C)c1	i	i	i	i	i	i
CC(=O)N1CCN(C(c2ccccc2)c2ccccc2)CC1	nt	i	i	i	i	nt
CCOC(=O)N1CCN(C(=O)c2ccc(N(Cc3ccc(C)cc3)S(C)(=O)=O)cc2)CC1	i	i	i	i	i	23851
